The source made the active and inactive calls.
Assays:
Albumin (Bos taurus) = Albumin (Bos taurus) (UniProt P02769); experiment: bovine serum albumin binders on microarray, profiling panel, artefact control for SMM control protein annotation, biochemical, small-molecule microarray, Alexa647 label, 635/667 nm fluorescence (AID 1118); settings: BSA-A647 binding, fluorescence 635 nm, higher = more signal;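 further: score merges 667 nm emission intensity and signal-to-noise per printed compound spot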
[1] = small-molecule microarray binders of probe aXIP, primary screen, biochemical, NeuroSMM set, 635/667 nm fluorescence (AID 1119); settings: higher = more signal, called active from +8 up or from −8 down;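 further: probe is the protein aXip251-270 applied at 1 µg/mL to compound-printed slides; binding of probe to printed compounds measured as 667 nm fluorescence plus signal to noise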
[2] = small-molecule binders of probe aNOTCH3, primary screen, biochemical, small-molecule microarray, 635/667 nm fluorescence (AID 1120); settings: higher = more signal;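 further: probe is a biotin-tagged antibody raised against NOTCH3 rather than NOTCH3 protein; score merges spot fluorescence near 667 nm with spot signal to noise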
[3] = small-molecule binders of probe aNOTCH2, primary screen, biochemical, small-molecule microarray, 635/667 nm fluorescence (AID 1121); settings: higher = more signal;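 further: score merges feature fluorescence read at 667 nm with its signal to noise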
[4] = target: Carbonic anhydrase 2 (Homo sapiens) (UniProt P00918); experiment: CAII small-molecule binders, profiling panel, biochemical, small-molecule microarray, Alexa647-labelled CAII (AID 1122); settings: CAII-A647 binding fluorescence, higher = more signal
[5] = COS7 lysate on small-molecule microarray, probe aHis, 635 nm (AID 1123); settings: COS7 cell lysate, fluorescence, higher = more signal;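 further: z-score combines 667nm fluorescence intensity with signal-to-noise per printed compound spot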
[6] = compound binding in COS7 lysate, probe aLAP1, primary screen, cell lysate, small-molecule microarray (AID 1124); settings: probe aLAP1, fluorescence, higher = more signal;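 further: lysate comes from COS7 cells expressing LAP1 and is applied at 0.3 µg/mL; score merges spot fluorescence near 667 nm with signal-to-noise over triplicate slides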
Sam68 (KHDRBS1) = experiment: Sam68 small-molecule binders, primary screen, biochemical, small-molecule microarray, 635 nm fluorescence (AID 1125); settings: small-molecule microarray binding, higher = more signal;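 further: score merges 667 nm channel intensity with signal to noise over triplicate slides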
[7] = tested on: Chordin-like protein 2 (CHRDL2); experiment: CHRDL2 small-molecule binders, primary screen, biochemical, small-molecule microarray, 635 nm fluorescence (AID 1126); settings: small-molecule microarray binding, fluorescence 635 nm; higher = more signal;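 further: printed compound slides probed with Chrdl2 protein at 4 µg/mL for 1 h at 4 C; score merges 667 nm emission intensity with signal to noise over three replicate slides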
[8] = target: Concanavalin-A (Canavalia ensiformis) (UniProt P02866); experiment: ConA small-molecule binders, primary screen, artefact control for SMM control protein annotation, biochemical, small-molecule microarray, Alexa647 label, 635 nm (AID 1127); settings: ConA-A647 binding fluorescence, higher = more signal;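 further: z combines 667 nm emission intensity with signal-to-noise across three replicate slides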
Sequence of Concanavalin-A (Canavalia ensiformis) (P02866 whole entry, looked up): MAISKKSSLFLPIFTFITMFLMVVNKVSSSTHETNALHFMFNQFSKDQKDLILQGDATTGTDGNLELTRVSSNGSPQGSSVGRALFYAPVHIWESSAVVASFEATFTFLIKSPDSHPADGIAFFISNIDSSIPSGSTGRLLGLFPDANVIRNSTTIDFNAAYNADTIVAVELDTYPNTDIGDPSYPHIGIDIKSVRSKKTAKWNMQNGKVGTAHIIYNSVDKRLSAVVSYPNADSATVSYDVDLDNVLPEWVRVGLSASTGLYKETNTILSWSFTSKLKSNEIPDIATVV

[9] = anti-His antibody binders, primary screen, artefact control for SMM control protein annotation, biochemical, small-molecule microarray, 635 nm fluorescence (AID 1128); settings: anti-His Alexa647 antibody binding, higher = more signal;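 further: score merges feature fluorescence with signal-to-noise for each printed compound spot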
[10] = tested on: Human papillomavirus type 1a E7 protein (residues 1-88); experiment: HPV1a E7 small-molecule binders, primary screen, biochemical, small-molecule microarray, residues 1-88, 635 nm (AID 1129); settings: small-molecule microarray binding, fluorescence 635 nm; higher = more signal
[11] = target: Focal adhesion kinase 1 (Homo sapiens) (UniProt Q05397); experiment: small-molecule microarray binders of FAK, primary screen, biochemical, 635/667 nm fluorescence, BSA, DTT (AID 1130); settings: PTK2 binding, 635 nm fluorescence, higher = more signal;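 further: composite of spot emission at 667 nm and signal to noise over triplicate slides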
Sequence of Focal adhesion kinase 1 (Homo sapiens) (Q05397 whole entry, looked up): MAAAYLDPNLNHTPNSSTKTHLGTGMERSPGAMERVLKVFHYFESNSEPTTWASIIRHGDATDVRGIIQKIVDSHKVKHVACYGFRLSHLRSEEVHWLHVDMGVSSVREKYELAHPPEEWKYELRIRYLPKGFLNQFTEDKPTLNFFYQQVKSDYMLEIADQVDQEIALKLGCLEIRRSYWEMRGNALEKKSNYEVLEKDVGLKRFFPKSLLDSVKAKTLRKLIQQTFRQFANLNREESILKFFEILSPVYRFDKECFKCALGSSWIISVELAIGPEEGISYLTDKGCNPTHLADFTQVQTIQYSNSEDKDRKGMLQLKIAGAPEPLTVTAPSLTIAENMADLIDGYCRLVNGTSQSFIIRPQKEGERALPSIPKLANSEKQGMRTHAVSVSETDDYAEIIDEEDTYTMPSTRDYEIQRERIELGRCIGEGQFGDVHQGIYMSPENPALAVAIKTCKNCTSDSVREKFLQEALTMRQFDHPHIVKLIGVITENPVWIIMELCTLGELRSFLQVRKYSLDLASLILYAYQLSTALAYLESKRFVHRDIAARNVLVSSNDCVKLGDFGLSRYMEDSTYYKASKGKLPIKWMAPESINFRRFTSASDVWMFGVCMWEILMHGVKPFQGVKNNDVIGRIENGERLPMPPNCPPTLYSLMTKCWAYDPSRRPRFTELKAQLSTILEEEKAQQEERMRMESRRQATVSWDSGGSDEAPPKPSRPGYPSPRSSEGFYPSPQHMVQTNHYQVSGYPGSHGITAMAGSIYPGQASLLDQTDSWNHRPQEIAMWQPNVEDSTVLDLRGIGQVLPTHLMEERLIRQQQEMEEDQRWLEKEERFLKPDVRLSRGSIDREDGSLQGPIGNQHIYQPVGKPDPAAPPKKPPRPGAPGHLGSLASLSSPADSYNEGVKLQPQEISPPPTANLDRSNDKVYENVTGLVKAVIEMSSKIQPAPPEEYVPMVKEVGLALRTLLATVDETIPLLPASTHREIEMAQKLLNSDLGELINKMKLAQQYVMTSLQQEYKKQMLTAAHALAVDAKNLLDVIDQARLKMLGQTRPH

[12] = tested on: Fibrinogen (Alexa647-labelled); experiment: fibrinogen binders on compound microarrays, profiling panel, artefact control for SMM control-protein annotation, biochemical, small-molecule microarray, 635/667 nm fluorescence (AID 1131); settings: fibrinogen-A647 binding fluorescence, higher = more signal;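 further: z-score merges 667 nm fluorescence with per-spot signal-to-noise over triplicate slides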
[13] = target: Follistatin (Homo sapiens) (UniProt P19883); experiment: follistatin binders on small-molecule microarrays, primary screen, biochemical, small-molecule microarray, 635/667 nm fluorescence (AID 1132); settings: FST binding, 635 nm fluorescence, higher = more signal
Sequence of Follistatin (Homo sapiens) (P19883 whole entry, looked up): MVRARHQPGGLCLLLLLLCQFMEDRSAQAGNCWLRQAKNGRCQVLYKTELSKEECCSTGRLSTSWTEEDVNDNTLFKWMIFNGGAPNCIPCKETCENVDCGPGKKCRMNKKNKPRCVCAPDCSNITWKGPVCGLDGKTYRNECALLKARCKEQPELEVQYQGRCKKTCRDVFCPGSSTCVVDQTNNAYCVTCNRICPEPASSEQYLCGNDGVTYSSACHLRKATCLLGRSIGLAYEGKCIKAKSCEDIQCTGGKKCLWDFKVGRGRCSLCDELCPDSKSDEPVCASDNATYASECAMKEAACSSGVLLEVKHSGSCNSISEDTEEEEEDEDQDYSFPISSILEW

[14] = target: Fibroblast growth factor 2 (Homo sapiens) (UniProt P09038); experiment: FGF2 binders on small-molecule microarrays, primary screen, biochemical, small-molecule microarray, 635/667 nm fluorescence (AID 1133); settings: small-molecule microarray binding, FGF2, fluorescence 635/667; higher = more signal
Sequence of Fibroblast growth factor 2 (Homo sapiens) (P09038 whole entry, looked up): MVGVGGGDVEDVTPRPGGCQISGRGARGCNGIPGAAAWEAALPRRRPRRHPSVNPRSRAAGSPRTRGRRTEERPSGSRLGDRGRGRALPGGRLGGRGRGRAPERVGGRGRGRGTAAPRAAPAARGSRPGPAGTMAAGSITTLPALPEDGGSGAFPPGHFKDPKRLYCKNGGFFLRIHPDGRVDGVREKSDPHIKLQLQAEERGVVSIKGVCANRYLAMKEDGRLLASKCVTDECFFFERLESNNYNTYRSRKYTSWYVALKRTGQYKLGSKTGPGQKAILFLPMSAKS

[15] = mitochondrial membrane potential change in A549 cells, profiling panel, cell-based, JC-1 fluorescence, basal, 24 h, 100 nL (AID 1138); settings: higher = more signal;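 further: A549 lung adenocarcinoma cells under basal conditions with no added stimulus; test concentration not given here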
Lefty1 = Lefty1 binders on small-molecule microarrays, primary screen, biochemical, small-molecule microarray, 635/667 nm fluorescence (AID 1139); settings: small-molecule microarray binding, fluorescence 635/667; higher = more signal
[16] = tested on: wheat germ agglutinin (Triticum aestivum), Alexa647-labelled; experiment: wheat germ agglutinin binders on compound microarrays, profiling panel, artefact control for SMM control-protein annotation, biochemical, small-molecule microarray, 635/667 nm fluorescence (AID 1140); settings: WGA-A647 binding, 635 nm fluorescence, higher = more signal;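 further: score merges 667 nm feature emission with signal to noise over triplicate slides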
[17] = target: Luciferin 4-monooxygenase (Photinus pyralis) (UniProt P08659); experiment: firefly luciferase enzyme inhibitors, primary screen, biochemical, luminescence, purified enzyme, 2006 set (AID 1141); settings: SteadyGlo luminescence, 30 min, higher = more signal, called active from +8 up or from −8 down;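 further: cell-free assay with purified firefly luciferase at 100 ng per well in PBS; test concentration not given here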
Sequence of Luciferin 4-monooxygenase (Photinus pyralis) (P08659 whole entry, looked up): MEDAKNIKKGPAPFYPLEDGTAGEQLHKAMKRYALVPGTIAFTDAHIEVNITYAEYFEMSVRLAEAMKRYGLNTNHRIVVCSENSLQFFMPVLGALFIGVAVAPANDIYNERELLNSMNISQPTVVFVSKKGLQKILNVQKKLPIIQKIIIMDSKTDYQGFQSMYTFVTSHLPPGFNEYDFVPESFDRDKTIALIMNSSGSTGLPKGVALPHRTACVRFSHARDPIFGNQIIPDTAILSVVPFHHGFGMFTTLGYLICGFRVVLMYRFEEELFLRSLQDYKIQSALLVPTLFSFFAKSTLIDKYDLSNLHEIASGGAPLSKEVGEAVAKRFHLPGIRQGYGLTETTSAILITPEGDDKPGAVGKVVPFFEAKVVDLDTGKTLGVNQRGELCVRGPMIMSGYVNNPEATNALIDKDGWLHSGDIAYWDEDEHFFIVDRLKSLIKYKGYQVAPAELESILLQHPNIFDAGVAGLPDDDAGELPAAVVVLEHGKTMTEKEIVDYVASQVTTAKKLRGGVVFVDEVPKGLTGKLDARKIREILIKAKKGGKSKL

Sequence of Albumin (Bos taurus) (P02769 whole entry, looked up): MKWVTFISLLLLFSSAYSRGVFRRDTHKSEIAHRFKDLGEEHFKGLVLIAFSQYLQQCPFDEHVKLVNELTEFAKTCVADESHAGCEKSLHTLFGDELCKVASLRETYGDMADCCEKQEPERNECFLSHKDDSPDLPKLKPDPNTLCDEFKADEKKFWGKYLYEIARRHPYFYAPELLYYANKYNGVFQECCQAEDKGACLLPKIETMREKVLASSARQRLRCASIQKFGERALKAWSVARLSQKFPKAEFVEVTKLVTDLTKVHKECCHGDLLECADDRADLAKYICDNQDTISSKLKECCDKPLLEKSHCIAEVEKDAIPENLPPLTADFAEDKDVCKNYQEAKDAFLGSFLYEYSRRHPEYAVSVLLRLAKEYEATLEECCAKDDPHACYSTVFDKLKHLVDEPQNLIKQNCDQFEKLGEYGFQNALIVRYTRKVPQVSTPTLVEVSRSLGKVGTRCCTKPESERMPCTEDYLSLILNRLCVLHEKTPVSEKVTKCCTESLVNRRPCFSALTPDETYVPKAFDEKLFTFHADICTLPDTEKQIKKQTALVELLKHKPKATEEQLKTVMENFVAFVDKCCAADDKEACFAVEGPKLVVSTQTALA

Compound | composite z-score (Albumin (Bos taurus)) | composite Z-score [1] | composite z-score [2] | composite z-score [3] | composite z-score [4] | composite z-score [5] | composite z-score [6] | composite z-score (Sam68 (KHDRBS1)) | composite z-score [7] | composite z-score [8] | composite z-score [9] | composite z-score [10] | composite z-score [11] | composite z-score [12] | composite z-score [13] | composite z-score [14] | z-score [15] | composite z-score (Lefty1) | composite z-score [16] | z-score [17]
COCCOC(=O)N1C(=O)[C@@]2(c3cc(C#CC4=CCCCC4)ccc31)[C@H](C(=O)NC[C@H](O)c1ccccc1)[C@H]1C(=O)O[C@H](c3ccccc3)[C@H](c3ccccc3)N1[C@@H]2c1ccccc1OCCO | 0.648 | 0.155 (inactive) | 0.315 | -0.0311 | 0.358 | 1.11 | 0.474 | 1.3 | 0.239 | 1.09 | 0.69 | 1.17 | 0.985 | 0.943 | 1.34 | 0.825 | -1.49 | 1.09 | 1.09 | -0.855 (inactive)
CO[C@H]1O[C@H](CO)[C@@H](OC(=O)Nc2ccc3c(c2)OCO3)[C@H](OC(=O)Nc2ccccc2)[C@@H]1OC(=O)Nc1ccccc1 | 0.792 | 0.0474 (inactive) | -0.004 | -0.0952 | 0.743 | 3 | 0.982 | 1.29 | -0.0509 | 1.09 | 1.79 | 1.22 | 1.02 | 0.968 | 1.41 | 1.83 | 0.187 | 0.823 | 0.497 | -0.899 (inactive)
COC(=O)c1c(CC[C@@H](CO)NC(=O)N[C@H](Cn2cc(-c3cncn3C)nn2)C(C)C)oc(C(C)=O)c1C(=O)OC | 0.697 | 0.24 (inactive) | -0.0647 | -0.11 | 0.514 | 0.651 | 0.203 | 1.27 | 0.0779 | 1.07 | 1.15 | 0.722 | -0.205 | -0.0397 | 0.415 | 1.11 | -0.315 | 0.999 | -0.0889 | -0.263 (inactive)
COCCOC(=O)N1C(=O)[C@@]2(c3cc(C#CCCO)ccc31)[C@H](C(=O)N1CCCCCCC1)[C@H]1C(=O)O[C@H](c3ccccc3)[C@H](c3ccccc3)N1[C@@H]2c1ccc(O)cc1 | 0.792 | 0.516 (inactive) | 0.715 | 0.102 | 0.731 | 2.81 | 0.837 | 1.29 | 0.279 | 1.11 | 1.12 | 1.18 | 1.49 | 0.555 | 1.34 | 0.661 | 1.65 | 0.957 | 1.1 | -0.888 (inactive)
Cc1ccc(S(=O)(=O)c2cc3oc2CC[C@@H](CO)NC(=O)N(C)Cc2cn(nn2)C[C@H](Cc2ccccc2)NC3=O)cc1 | 0.811 | 0.222 (inactive) | -0.0006 | -0.145 | 0.581 | 0.682 | 0.192 | 0.476 | -0.479 | 0.894 | 3.02 | -0.157 | 2.07 | 0.814 | -0.0009 | 0.108 | 1.95 | -0.442 | -0.0961 | -1.53 (inactive)
O=C1C2C=CC(C(O)Cc3ccccc3)N(Nc3ccc([N+](=O)[O-])cc3)C2C(=O)N1c1ccccc1 (stereo not given) | 0.944 | -0.205 (inactive) | 0.357 | 0.401 | 0.759 | 1.02 | 0.517 | 0.719 | 0.709 | 0.185 | 1.46 | 1.01 | 0.331 | 0.405 | 0.252 | -0.165 | -0.75 | -0.0551 | 0.245 | 1.36 (inactive)
COc1ccc(-c2cc3c(c(-c4ccccc4)n2)[Si](C(C)C)(C(C)C)O[C@H]3c2ccccc2)cn1 | 0.843 | 0.0861 (inactive) | 0.201 | -0.0349 | -0.0177 | 0.263 | -0.0375 | 0.723 | 0.288 | 0.165 | -0.614 | 0.438 | -0.142 | 0.0413 | 0.758 | 0.343 | 0.136 | 0.506 | -0.0707 | 0.167 (inactive)
NC(=O)NCC#Cc1ccc2c(c1)[C@]1(C(=O)N2)[C@H](c2ccccc2OCCO)N2[C@H](c3ccccc3)[C@H](c3ccccc3)OC(=O)[C@H]2[C@@H]1C(=O)N1CCN(c2ncccn2)CC1 | 0.0405 | 0.39 (inactive) | 0.0539 | -0.0907 | 0.335 | 1.82 | 0.614 | 1.29 | 0.326 | 0.946 | 0.997 | 1.19 | 0.695 | 0.814 | 1.08 | 1.03 | -0.77 | 0.347 | 0.438 | -0.538 (inactive)
CCCNC(=O)[C@@H]1c2ccccc2C(=O)N(C2CCCCC2)[C@H]1c1ccc(CO)cc1 | 0.334 | 0.474 (inactive) | 0.103 | -0.106 | 0.293 | 2.72 | 0.711 | 1.29 | 0.179 | 1.03 | 2.26 | 1.22 | 0.798 | 0.958 | 0.927 | 0.915 | 0.888 | 0.443 | 0.795 | 0.311 (inactive)
COCCOC(=O)N1C(=O)[C@@]2(c3cc(C#CCCO)ccc31)[C@H](c1ccc(OCCO)cc1)N1[C@H](c3ccccc3)[C@H](c3ccccc3)OC(=O)[C@H]1[C@@H]2C(=O)NC[C@H](O)c1ccccc1 | -0.525 | 0.463 (inactive) | 0.272 | -0.146 | 0.484 | 1.78 | 0.54 | 1.29 | 0.716 | 1.05 | 1.23 | 1.21 | 0.76 | 0.883 | 1.39 | 1.36 | -1.15 | 1.24 | 0.728 | -0.216 (inactive)
C=C(CCCC)/C(=C/C[C@@H](OC(=O)c1ccncc1)c1cccc(OCCO)c1)c1cc(C(=O)OC)ccc1OC | 0.6 | -0.259 (inactive) | 0.0893 | -0.0974 | 0.57 | 2.84 | 1.05 | 1.19 | 0.287 | 1.11 | 0.541 | 1.17 | 0.0708 | 0.939 | 1.12 | 0.627 | 4.97 | 0.959 | 1.09 | -2.22 (inactive)

Source: PubChem BioAssay
